Consider 17 molecules from ChEMBL document CHEMBL1961873, “Compounds: GSK PKIS; Assays: Nanosyn kinase panel” (2012).

Experiment [1] deals with T1, 3-phosphoinositide-dependent protein kinase 1 (Homo sapiens) (UniProt O15530).
T1 sequence (whole entry): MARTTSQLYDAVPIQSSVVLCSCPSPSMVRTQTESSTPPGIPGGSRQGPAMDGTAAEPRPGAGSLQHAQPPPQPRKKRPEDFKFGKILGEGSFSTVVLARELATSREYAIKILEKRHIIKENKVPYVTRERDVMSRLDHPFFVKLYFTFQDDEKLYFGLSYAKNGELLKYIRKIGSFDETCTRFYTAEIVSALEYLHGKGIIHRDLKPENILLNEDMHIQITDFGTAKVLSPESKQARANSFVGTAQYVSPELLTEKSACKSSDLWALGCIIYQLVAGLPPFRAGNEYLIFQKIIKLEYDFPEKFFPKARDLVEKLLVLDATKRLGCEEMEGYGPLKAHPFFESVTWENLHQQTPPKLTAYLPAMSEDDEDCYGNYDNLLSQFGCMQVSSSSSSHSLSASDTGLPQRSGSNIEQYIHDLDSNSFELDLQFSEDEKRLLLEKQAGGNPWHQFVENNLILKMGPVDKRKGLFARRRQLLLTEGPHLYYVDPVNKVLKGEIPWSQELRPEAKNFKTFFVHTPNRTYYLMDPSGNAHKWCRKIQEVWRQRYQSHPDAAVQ
The following applies: at 0.1 µM.

Experiment [2] has as its target cAMP-dependent protein kinase catalytic subunit alpha (Homo sapiens) (UniProt P17612). The following applies: at 0.1 µM.
The target is the same in experiment [3]. The following applies: at 1 µM.
Experiment [4] has as its target Protein kinase C alpha type (Homo sapiens) (UniProt P17252). Conditions: at 0.1 µM.
Experiment [5] has the same target. The following applies: at 1 µM.
Experiment [6] has as its target Protein kinase C beta type (Homo sapiens) (UniProt P05771). Conditions: at 0.1 µM.
Experiment [7] has the same target. Conditions: at 1 µM.
In experiment [8] the target is Protein kinase C eta type (Homo sapiens) (UniProt P24723). The following applies: at 0.1 µM.
Experiment [9] has the same target. Conditions: at 1 µM.
For experiment [10], the target named is Protein kinase C gamma type (Homo sapiens) (UniProt P05129). The following applies: at 0.1 µM.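 Further: values are mean percent inhibition of PKC gamma.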

SMILES strings stand for the structures.

Sequence of Protein kinase C eta type (Homo sapiens) (P24723 whole entry): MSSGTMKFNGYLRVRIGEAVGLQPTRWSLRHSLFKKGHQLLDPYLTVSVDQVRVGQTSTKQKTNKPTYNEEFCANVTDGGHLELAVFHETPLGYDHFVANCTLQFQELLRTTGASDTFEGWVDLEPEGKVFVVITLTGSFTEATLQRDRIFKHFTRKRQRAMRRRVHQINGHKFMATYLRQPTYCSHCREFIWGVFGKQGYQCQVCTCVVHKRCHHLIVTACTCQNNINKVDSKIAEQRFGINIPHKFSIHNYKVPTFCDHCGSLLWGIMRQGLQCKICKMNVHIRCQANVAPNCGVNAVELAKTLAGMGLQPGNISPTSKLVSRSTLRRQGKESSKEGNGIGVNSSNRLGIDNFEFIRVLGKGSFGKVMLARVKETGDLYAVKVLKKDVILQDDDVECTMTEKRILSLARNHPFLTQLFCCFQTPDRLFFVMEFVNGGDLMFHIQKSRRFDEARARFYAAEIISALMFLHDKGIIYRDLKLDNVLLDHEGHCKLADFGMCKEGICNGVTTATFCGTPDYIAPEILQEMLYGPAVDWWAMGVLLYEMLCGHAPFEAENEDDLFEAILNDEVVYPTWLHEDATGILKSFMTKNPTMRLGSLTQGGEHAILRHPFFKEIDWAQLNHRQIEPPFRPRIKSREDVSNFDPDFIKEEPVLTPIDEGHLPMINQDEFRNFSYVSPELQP
Sequence of Protein kinase C beta type (Homo sapiens) (P05771 2-671 limits assumed): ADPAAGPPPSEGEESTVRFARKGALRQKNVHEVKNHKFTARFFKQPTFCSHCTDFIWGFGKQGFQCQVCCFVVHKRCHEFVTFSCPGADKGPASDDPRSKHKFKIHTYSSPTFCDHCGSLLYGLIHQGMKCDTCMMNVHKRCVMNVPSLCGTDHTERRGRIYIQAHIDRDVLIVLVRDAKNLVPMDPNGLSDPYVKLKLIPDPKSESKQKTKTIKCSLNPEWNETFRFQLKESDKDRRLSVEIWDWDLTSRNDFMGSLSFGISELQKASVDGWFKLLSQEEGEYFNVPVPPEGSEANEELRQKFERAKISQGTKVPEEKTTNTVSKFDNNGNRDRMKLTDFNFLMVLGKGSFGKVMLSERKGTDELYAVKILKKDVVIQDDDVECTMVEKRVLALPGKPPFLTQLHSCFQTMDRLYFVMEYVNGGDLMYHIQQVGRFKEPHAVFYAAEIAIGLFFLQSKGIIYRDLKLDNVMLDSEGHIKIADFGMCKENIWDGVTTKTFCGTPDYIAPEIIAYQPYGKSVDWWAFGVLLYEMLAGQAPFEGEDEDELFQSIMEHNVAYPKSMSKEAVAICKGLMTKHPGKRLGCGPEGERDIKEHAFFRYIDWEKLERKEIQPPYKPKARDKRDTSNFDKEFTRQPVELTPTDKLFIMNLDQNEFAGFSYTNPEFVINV

With `Fc1ccc(-c2ncn(CCCN3CCOCC3)c2-c2ccncc2)cc1`, the inhibition (commonly the change of the read-out against control, counted positive when it falls) is -0.98% in experiment [1]; 0.23% in [2]; 1.67% in experiment [3]; 1.44% in experiment [4]; 1.07% in [5]; -0.46% in experiment [6]. The inhibition is -0.8% in [7], -2.71% in experiment [8], -1.13% in [9] and -1.84% in [10].
`Cc1ccc(C(=O)NC2CCC2)cc1-c1ccc(C(=O)NCC2CC2)cc1`: the inhibition in experiment [1] was 1.97%; in experiment [2], 1.15%; in [3], 1.14%; in experiment [4], 0.19%; in experiment [5], -0.23%; in [6], 0.31%. In addition, the inhibition worked out at 1.48% in experiment [7], 7.1% in experiment [8], 2.68% in experiment [9] and 0.43% in experiment [10].
For `Fc1ccc(-c2ncn(C3CCNCC3)c2-c2ccnc(Oc3ccc4c(c3)OCO4)n2)cc1`, the inhibition in experiment [1] was -1.49%; in [2], 6.76%; in experiment [3], 37.9%; in experiment [4], 1.59%; in experiment [5], 3.68%; in [6] it was 1.12%. The inhibition in experiment [7] stood at 8.79%; in experiment [8], 7.87%; in experiment [9], 4.75%; in [10] it was 0.91%.
With `COc1ccc(C2=C(N3CCc4ccccc43)C(=O)NC2=O)cc1`, the inhibition amounted to 4.19% in [1]; 1.7% in experiment [2]; 1.99% in experiment [3]; 1.46% in experiment [4]; 3.07% in [5]; 1.02% in experiment [6]. The inhibition in experiment [7] turned out to be 2.88%; in [8], 2.61%; in [9], 6.52%; in [10], 4.16%.
`COc1ccc2ncn(-c3cc(O[C@H](C)c4ccccc4Cl)c(C(N)=O)s3)c2c1`: the inhibition in [1] was 0.22%; in experiment [2], -1.47%; in [3], -1%; in experiment [4], -2.81%; in experiment [5], -1.38%; in experiment [6] it was 1.09%. Also, the inhibition in experiment [7] is 2.58%; in [8], 5.09%; in experiment [9], 3.95%; in [10] it was 0.98%.
Turning to `O=C(Nc1n[nH]c2cc(-c3cc(F)ccc3F)ccc12)C1CC1`, the inhibition turned out to be 2.95% in [1]; 2.32% in experiment [2]; 0.93% in experiment [3]; 0.67% in experiment [4]; 1.99% in experiment [5]; 0.43% in experiment [6]. Also, the inhibition was determined as 2.04% in experiment [7], 2.87% in experiment [8], 3.93% in [9] and 2.77% in experiment [10].
As for `COc1cc2ncn(-c3cc(OCc4cccs4)c(C(N)=O)s3)c2cc1OC`, the inhibition was 3.07% in [1]; -0.85% in experiment [2]; -2.23% in experiment [3]; -2.88% in experiment [4]; -2.59% in [5]; 5.39% in experiment [6]. Besides, the inhibition stood at 8.77% in experiment [7], 4.49% in experiment [8], 4.09% in experiment [9] and 4.75% in experiment [10].
For `COc1cc2ncn(-c3cc(OCCc4ccccc4)c(C(N)=O)s3)c2cc1OC`, the inhibition in experiment [1] is 1.29%; in experiment [2], 1.37%; in experiment [3], -1.08%; in [4], 0.95%; in experiment [5], 1.14%; in experiment [6] it was 0.05%. Moreover, the inhibition is -0.8% in experiment [7], -1.3% in experiment [8], 0.58% in [9] and 1.89% in experiment [10].
As to `NC(=O)c1ccc(Oc2nccc(-c3c(-c4ccc(F)cc4)ncn3C3CCNCC3)n2)cc1`, the inhibition in [1] stood at 1.43%; in experiment [2], 8.89%; in experiment [3], 43%; in experiment [4], 1.16%; in experiment [5] it was 2.25%; in [6], 1.04%. Besides, the inhibition was 5.96% in experiment [7], 5.08% in experiment [8], 5.97% in [9] and 2.56% in experiment [10].
Consider `COc1cc(Nc2ncc3c(C)nc(-c4cccc(Oc5ccccc5)c4)n3n2)cc(OC)c1OC`, for which the inhibition in experiment [1] was 3.74%; in experiment [2] it was 0.88%; in [3], -0.04%; in experiment [4] it was 0.01%; in experiment [5], 0.77%; in experiment [6] it was -0.46%. Also, the inhibition in experiment [7] was -0.16%; in experiment [8] it was 4.9%; in experiment [9], -1.37%; in experiment [10], 0.97%.
As for `COc1cc(Nc2ncc3c(C)nc(-c4cccc(C(F)(F)F)c4)n3n2)cc(OC)c1OC`, the inhibition is 3.64% in [1]; 2.66% in experiment [2]; 2.72% in experiment [3]; -0.1% in experiment [4]; 1.99% in [5]; 0.93% in experiment [6]. The inhibition in experiment [7] came to 5.54%; in experiment [8], 6.38%; in [9], 3.64%; in experiment [10] it was 2.47%.
On to `CN(C)CCOc1ccc(-c2cc(-c3ccc4c(c3)CCC4=NO)c(-c3ccncc3)o2)cc1`, for which the inhibition in experiment [1] is 0.51%; in experiment [2], 2.75%; in [3] it was 21%; in experiment [4], -0.04%; in experiment [5], 1.32%; in experiment [6], -1.02%. The inhibition in experiment [7] was 4.4%; in [8], 0.38%; in experiment [9], -1.11%; in [10], 0.61%.
Regarding `COc1cc(N2CCN(C(C)C)CC2)ccc1Nc1nc(Nc2ccc(F)cc2C(=O)NC[C@@H](O)CO)c2cc[nH]c2n1`, the inhibition was -0.19% in [1]; -1.57% in experiment [2]; 0.73% in experiment [3]; -2.86% in [4]; -2.46% in experiment [5]; 1.6% in [6]. Also, the inhibition was 4.35% in experiment [7], 4.05% in experiment [8], 7.17% in [9] and -2.06% in [10].
Turning to `Cc1ccc(NC(=O)c2ccoc2)cc1-c1ccc(C(=O)NCC2CC2)cc1`, the inhibition in [1] was 0.18%; in [2] it was 2.1%; in [3] it was 2.23%; in [4] it was -0.03%; in [5], 0.82%; in [6], 1.84%. Further, the inhibition in experiment [7] was 1.76%; in experiment [8], 4.75%; in experiment [9] it was 3.88%; in [10] it was -1.55%.
`C/C(Nc1ccc(S(N)(=O)=O)cc1)=C1/C(=O)Nc2ccccc21`: the inhibition in [1] is 6.52%; in experiment [2], -1.19%; in [3], 2.61%; in [4], 0.02%; in experiment [5], 0.38%; in experiment [6] it was -0.26%. The inhibition in [7] was 1.85%; in experiment [8], -1.23%; in experiment [9] it was -1.17%; in [10], -3.82%.
`CN(C)CCCNc1nccc(-c2c(-c3ccc(F)cc3)nn3cc(C(F)(F)F)ccc23)n1`: the inhibition was 2.53% in experiment [1]; -2.76% in experiment [2]; -2.98% in [3]; -2.9% in experiment [4]; -2.14% in experiment [5]; 2.22% in experiment [6]. Moreover, the inhibition in experiment [7] amounted to 0.97%; in experiment [8], 6.55%; in [9], 0.14%; in experiment [10], 1.19%.
As for `NC(=O)c1cc(-c2ccncc2)cc(-c2ccccc2)c1N`, the inhibition worked out at 2.16% in [1]; 2.43% in experiment [2]; 6.13% in experiment [3]; 1.21% in [4]; 4.38% in experiment [5]; 1.43% in experiment [6]. Moreover, the inhibition in experiment [7] was 1.87%; in [8] it was 5.05%; in [9], 7.89%; in experiment [10] it was -0.73%.
